Screens as filed in PubChem.
Only some compounds are listed: those with a hit (about 7.4% of all), similar ones and a draw of the others.
ELG1 genotox = genotoxicity induction in ELG1-luciferase HEK293T cells. 1.3% of 330,000 active. HEK293T ELG1-luciferase reporter, luminescence, 16 h. Potency, µM (top dose mostly 46 µM), hits mostly activators; further: nearly all actives have a fitted effect of over 60% in size
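Cells (2,000/well) expressing the ELG1-luciferase fusion are dosed by pin tool and kept 16 hr at 37 °C, 5% CO2. Signal comes from ONE-Glo luciferase reagent after 30 min at room temperature.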
FLuc counter = firefly luciferase modulation, counter-screen for miR-21 project | AID 588342 | purified FLuc, Km substrates, luminescence inhibition | Potency, µM (doses to about 57.5 µM), usual class: inhibitors | P08659 | 6.9% of 360,000 active; further: nearly all actives have a fitted effect of over 55% in size
Target sequence (P08659 whole entry, looked up): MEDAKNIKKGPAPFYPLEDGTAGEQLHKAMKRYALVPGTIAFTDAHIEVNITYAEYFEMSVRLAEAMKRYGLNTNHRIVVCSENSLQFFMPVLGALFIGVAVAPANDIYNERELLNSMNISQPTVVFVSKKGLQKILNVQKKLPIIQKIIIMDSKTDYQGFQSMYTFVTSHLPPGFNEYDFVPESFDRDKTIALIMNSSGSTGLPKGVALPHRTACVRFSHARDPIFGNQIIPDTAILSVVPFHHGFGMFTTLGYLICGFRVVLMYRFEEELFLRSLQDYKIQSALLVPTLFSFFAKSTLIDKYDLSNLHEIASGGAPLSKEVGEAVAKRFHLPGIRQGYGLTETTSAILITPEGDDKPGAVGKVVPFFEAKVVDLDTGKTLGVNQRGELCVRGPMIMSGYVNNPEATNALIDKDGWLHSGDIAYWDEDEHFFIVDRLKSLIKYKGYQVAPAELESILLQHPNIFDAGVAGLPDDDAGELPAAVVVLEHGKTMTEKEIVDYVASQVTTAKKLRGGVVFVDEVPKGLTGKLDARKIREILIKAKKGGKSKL
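Biochemical qHTS of compounds, final roughly 60 µM downward over six points, against 10 nM purified firefly luciferase using Km concentrations of substrates (10 uM D-luciferin, 10 uM ATP) in Tris acetate pH 7.5 buffer; luminescence output.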
SMN2 splice up = enhancers of SMN2 splice variant expression | 2.8% of 210,000 active | Potency, µM (highest dose often 46.1 µM), actives largely listed as activators | HEK293 SMN2-luciferase splicing reporter, luminescence, 30-36 h; further: nearly all actives have a fitted effect of over 55% in size
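HEK293 cells carry an SMN2 […]–luciferase reporter in which exon 7 inclusion puts luciferase in frame. Cells were plated 10-12 h before compound addition, then incubated 30-36 h at 37C. ONE-Glo luminescence was read; sodium butyrate at 4.5 mM final served as control.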
Rab9 promoter act = activators of Rab9 promoter. Huh7 Rab9 promoter-luciferase reporter, luminescence, 24 h. Potency, µM (highest dose often 9.22 µM), hits mostly activators. 2.8% of 320,000 active. AID 485297; further: nearly all actives have a fitted effect of over 60% in size
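Cell-based reporter: Huh7 stable for Rab9 promoter-driven luciferase, plated in reduced-serum medium with 10% FBS at 1500 cells/well, compound-treated 24 h at 37 °C, luminescence read after 10 min reagent.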
NPC1 promoter act = activates the NPC1 promoter; Huh7 NPC1 promoter luciferase reporter, 24 h; Potency, µM (highest dose often 9.22 µM), actives largely listed as activators; 2.4% of 320,000 active; further: nearly all actives have a fitted effect of over 60% in size
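Readout is luciferase luminescence, reflecting NPC1 promoter activation in stably transfected Huh7 cells after 24 h compound exposure at 37 °C in reduced-serum medium with 10% FBS.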
A number is an active result; . = inactive; ? = inconclusive; / = no result given; [ ] = another dose, or the depositor's remark. The call rests on the fitted dose curve; in most records, active means well fitted curve in the direction sought with a large enough effect; inconclusive means small, poorly fitted or top-dose-only effect, or another doubt; inactive means no such curve, though single readings can be large; an effect the other way counts as inactive or inconclusive.

SMILES | ELG1 genotox | FLuc counter | SMN2 splice up | Rab9 promoter act | NPC1 promoter act
Cc1cc(C)nc(NC(=S)NC(=O)c2ccccc2)n1 | . | . | / | ? | ?
COc1ccc(/C=C/c2nnc(NC(=O)CSc3ccc(Cl)cc3)s2)cc1 | ? | . | 10µM | ? | ?
CCOC(=O)C1CCN(C(=O)c2cc3ccc4ccc(C)[nH]c4c3n2)CC1 | / | . | / | / | /
c1ccc(-c2noc(CC3CCCCC3)n2)nc1 | ? | 9.53µM | / | 1.12µM | 3.55µM
NC(=O)c1c(NC(=O)C2CCCO2)sc2c1CCCCC2 (configuration not stated) | ? | 17µM | ? | ? | .
C(=N\Nc1nc2ccccc2[nH]1)/c1ccccc1 | ? | 10.7µM | 12.6µM | ? | ?
CCOc1ccc2nc(N)sc2c1 | / | / | . | / | /
O=C(c1ccc(Cl)cc1)c1coc2ccc(O)cc12 | . | 3.8µM | . | ? | ?
Cc1nc2cc(-c3ccccc3)[nH]n2c(=O)c1C | 21µM | 13µM | / | ? | .
CCN(CC)c1cc(C)nc2nc(-c3ccc(C)cc3)nn12 | / | ? | . | / | /
O=C(Nc1cccc(-c2nc3ccccc3s2)c1)c1cc(=O)c2ccccc2o1 | . | . | . | . | .
CN(C)/C=C1/N=C(c2ccccc2)OC1=O | . | . | . | . | .
O=C(Cn1ccc([N+](=O)[O-])n1)N1CCCCCC1 | . | . | . | . | .
O=C(O/N=C1\CCS(=O)(=O)c2sccc21)c1ccccc1 | . | 2.7µM | . | . | .
Cc1nc2sc(-c3ccccc3)cc2c(=O)n1N | ? | 0.67µM | / | ? | 0.1µM
N/C(=N\OC(=O)c1ccco1)c1ccccc1 | ? | 6.7µM | 22µM | . | .
COCCc1nc2ccc(C(=O)N3CCCCC3COC)cc2o1 (configuration not stated) | . | . | / | . | .
Nc1c(C(=O)NCc2ccc3c(c2)OCO3)nnn1Cc1ccc(Br)cc1 | . | . | / | . | .
C=CCn1c2ccccc2c(=O)c2cc(C#CC[C@@H](C)O)ccc21 | ? | 2.1µM | / | ? | 3.2µM
O=c1c2ccccc2sn1-c1ccc(S(=O)(=O)N2CCCC2)cc1 | . | 4.8µM | . | . | .
O=C(N/N=C/c1ccncc1)c1ccc(COc2cccc3cccnc23)cc1 | . | . | . | . | .
COC(=O)c1cccc(NC(=O)N(C)CCc2c(C)nn(C)c2C)c1 | / | . | / | / | /
C#CCNC(=O)C1=C[C@@H](C2CCCCC2)C[C@@H](OCc2ccc(CO)cc2)O1 | . | 15µM | / | . | .
CCn1c(CNC(=O)COc2ccc(C(C)C)cc2)nnc1SCC(=O)Nc1cc(F)ccc1C | . | . | . | . | .
COc1ccc(NC(=O)CC2C(=O)N(c3ccc(C)cc3)C(=O)N2Cc2ccc(C)cc2)cc1 (configuration not stated) | / | . | . | / | /
SMILES | ELG1 genotox | FLuc counter | SMN2 splice up | Rab9 promoter act | NPC1 promoter act
COc1cccc(CNC(=O)c2ccc(-c3nc(CS(=O)c4ccccc4)c(C)o3)cc2)c1 (configuration not stated) | / | . | / | / | /
C=CCn1c2ccccc2c(=O)c2cc(C#CC3(O)CCCCC3)ccc21 | ? | 0.76µM | / | 0.71µM | 1.3µM
c1ccc(CSc2nnc(-c3ccco3)o2)cc1 | ? | 17µM | / | ? | ?
COc1cc(/C=C(\C#N)c2ccccn2)cc(OC)c1O | . | . | / | . | .
CCOc1ccc(NC(=O)CCC(=O)NNC(=O)COc2ccc(C)cc2Br)cc1 | ? | 2.13µM | / | ? | ?
O=c1oc(-c2ccccc2NS(=O)(=O)c2ccc(F)cc2)nc2ccccc12 | . | . | / | . | .
O=C(Cc1ccccc1F)Nc1ccc(SC(F)F)cc1 | ? | 5.36µM | 12.6µM | 1.58µM | 3.98µM
Cc1ccc(NC(=O)Cn2cc3c(n2)CCCCC3)cc1 | / | . | . | / | /
O=C(c1ccncc1)N1CCC[C@@]2(CCN(c3ccccn3)C2)C1 | / | / | . | / | /
COc1ccc(CC(=O)Nc2c(C(=O)N3CCN(c4ccccc4F)CC3)oc3ccccc23)cc1OC | / | . | / | / | /
COc1ccc(C(=O)/C=C/Nc2ccccn2)c(OC)c1 | 1.8µM | 3.4µM | / | 0.89µM | 0.56µM
Cc1occc1C(=O)O/N=C(\N)c1ccc(Cl)cc1 | ? | 9.53µM | / | 3.98µM | ?
Cc1cccc(OCC(=O)Nc2ccc3c(c2)nc(CCNC(=O)c2ccco2)n3C)c1 | / | ? | . | / | /
Cc1ccccc1C(=O)Nc1ccc(Br)c(C)n1 | 12µM | 24µM | . | ? | ?
O=C(COc1ccc2ccccc2c1Br)N1CCCCC1 | 18µM | 15µM | / | ? | .
COc1ccc(CNC(=O)CCCCCNC(=O)N2CCn3c2nc2ccccc23)cc1 | . | 17µM | / | . | .
CC1CCC(NC(=O)c2ccc3c(c2)OCO3)CC1 (configuration not stated) | 0.461µM | 2.69µM | / | 0.447µM | 0.316µM
O=C(COC(=O)c1ccccc1Cl)Nc1cccnc1Cl | . | ? | / | . | .
Clc1ccc(N/N=C/c2ccncc2)cc1Cl | ? | ? | 13µM | ? | ?
Cc1ccc(NC(=O)COc2ccc(Br)cc2C)cc1 | ? | 9.53µM | . | . | .
COc1ccccc1C1C(C(N)=O)=C(C)Nc2nc(SCc3ccccc3F)nn21 (configuration not stated) | / | . | . | / | /
Cc1cc(C)cc(NC(=O)CCCN2C(=O)COc3ccc(C)cc32)c1 | / | . | . | / | /
Cc1cc2ccccc2c(=O)[nH]1 | . | . | . | .[1.84 µM] | .
Cc1cc(C)nc(SCC(=O)N/N=C/c2ccc3c(c2)OCO3)n1 | ? | 9.5µM | / | . | ?
COc1ccc(/C=C\c2onc(C)c2S(=O)(=O)N2CCC(C(=O)Nc3ccccc3OC)CC2)cc1 | / | . | . | / | /
SMILES | ELG1 genotox | FLuc counter | SMN2 splice up | Rab9 promoter act | NPC1 promoter act
O=C(/C=C/c1ccc2c(c1)OCO2)Nc1nc(-c2ccc(F)cc2)cs1 | . | ? | . | . | .
Cc1nc(NCc2ccco2)c2c(C)c(C)sc2n1 | . | . | 3.2µM | . | .
Cc1ccc(NC(=S)N/N=C/c2c(C)nn(-c3ccccc3)c2N2CCCC2)cc1 | . | . | / | . | .
S=C(NCCc1ccccc1)Nc1cnc2ccccc2c1 | ? | 26.9µM | ? | ? | .
Cc1ccc(/C=C/C(=O)Nc2ccc(S(=O)(=O)Nc3cc(C)nc(C)n3)cc2)cc1 | . | 11µM | / | . | .
CC(=O)N1CCC2(CC1)CN(c1ccccn1)C2 | / | / | . | / | /
CC(C)(C)C(=O)N/C(N)=N/c1nc2ccccc2o1 | ? | . | / | 0.45µM | 0.89µM
